Laboratory results: PubChem BioAssay (Tox21)
Records with an inconclusive call do not appear. Entries that show only a call come without a potency. Active and inactive are the calls of the source. Unless noted, calls come from the whole dose curve; as a rule, active = well fitted curve in the direction sought with a large enough effect in the repeat runs; inconclusive = weak or mixed curves; inactive = no such curve, though single readings can be large; an effect the other way counts as inactive or inconclusive. Positions of bridges follow the written chain, without caps; N, C: chain ends. Non-standard residues stand in square brackets, D forms with d. Residues, ends and D or L forms follow the SMILES beside them. ξ: configuration not given here. *: point of attachment. d(aThr) = C[C@@H](O)[C@@H](N)C(=O)O; ξThr(3R) = C[C@@H](O)C(N)C(=O)O; X3 = CC[C@@H](C)CCCCC(=O)*; dDab = NCC[C@@H](N)C(=O)O

Assays:
[1] = qHTS assay for small molecules that induce genotoxicity in human embryonic kidney cells expressing luciferase-tagged ATAD5 (AID 651632); note: nearly all actives have a fitted effect of over 15% in size; note: potency is the fitted concentration of half-maximal effect
Outline: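 A rise in luciferase signal from ATAD5-tagged HEK293T cells marks genetic stress. Cells were exposed to compounds for 16 hr at 37C, 5% CO2, then luciferase was quantified after a 30 min room-temperature incubation with Amplite.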

[2] = qHTS assay for small molecules that induce genotoxicity in human embryonic kidney cells expressing luciferase-tagged ATAD5 - cell viability (AID 651634; calls by dose curve; note: nearly all actives have a fitted effect of over 25% in size; note: potency is the fitted concentration of half-maximal effect)
Outline: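 Cytotoxicity counter-readout: after 15.5 hr compound treatment at 37C, live-cell protease activity in ATAD5-luciferase HEK293T cells measured by CellTiter-Fluor fluorescence, 30 min development at 37C.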

[3] = qHTS assay for small molecule disruptors of the mitochondrial membrane potential - cell viability (AID 720634; calls by dose curve;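 note: human HepG2 liver cancer cells; nearly all actives have a fitted effect of over 20% in size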)
Outline: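 Cytotoxicity was quantified from ATP content by CellTiter-Glo luminescence in the same wells as the MMP dye read-out. HepG2 (2,000 cells/well) were plated overnight and exposed to compounds for 1 hr at 37 C.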

[4] = qHTS assay to test for compound auto fluorescence at 590 nm (red) in HepG2 cells (AID 720674)
Outline: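 1 hr compound incubation on HepG2 cells, 37 C, 5% CO2; plate read ex 540 nm / em 590 nm; intensities reported as Rose Bengal sodium equivalents.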

[5] = qHTS assay to test for compound auto fluorescence at 535 nm (green) in HepG2 cells (AID 720675)
[6] = qHTS assay to test for compound auto fluorescence at 460 nm (blue) in HEK293 cells (AID 720678)
Outline: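 Measured: blue fluorescence (Ex 405/Em 460 nm) of compound-treated HEK293 cells, incubated overnight at 37C with 5% CO2 and scaled to triamterene equivalents.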

[7] = qHTS assay to test for compound auto fluorescence at 590 nm (red) in HEK293 cells (AID 720679)
Outline: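 Using HEK293 cells at 2,000 per well, the screen added 23 nL of each compound after cell attachment and incubated overnight (37C, 5% CO2). The plate reader then captured red-label fluorescence, Ex/Em 540/590nm.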

[8] = qHTS assay to test for compound auto fluorescence at 535 nm (green) in HEK293 cells (AID 720680)
[9] = qHTS assay to test for compound auto fluorescence at 460 nm (blue) in HEK293 cell free culture (AID 720681)
Outline: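 Blue fluorescence (Ex 405/Em 460 nm, triamterene-equivalent) was read immediately after pin transfer of compound or DMSO into medium (DMEM, 10% FBS) without cells.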

[10] = qHTS assay to test for compound auto fluorescence at 535 nm (green) in HEK293 cell free culture (AID 720682)
Outline: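 Fluorescein serves as the green reference fluorophore; each compound's intrinsic emission at 535 nm (excitation 485 nm) is reported as an equivalent amount of that dye, measured in serum-containing DMEM without cells.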

[11] = qHTS assay to test for compound auto fluorescence at 590 nm (red) in HEK293 cell free culture (AID 720683)
Outline: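 Red-channel autofluorescence of compounds in culture medium (DMEM, 10% FBS), no cells, measured at 540/590 nm. Rose Bengal sodium is the reference fluorophore for equivalence.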

[12] = qHTS assay to test for compound auto fluorescence at 590 nm (red) in HepG2 cell free culture (AID 720684)
Outline: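 No cells present: MEM + 10% FBS only. Compound pinned in, red label read (540/590 nm). Activity = fluorescence equivalent to Rose Bengal sodium.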

[13] = qHTS assay to test for compound auto fluorescence at 460 nm (blue) in HepG2 cell free culture (AID 720685)
Outline: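 Cell-free plates of MEM plus 10% FBS received 23 nL compound or DMSO vehicle; blue-channel (405/460 nm) intensity scored against triamterene as reference fluorophore.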

[14] = qHTS assay to test for compound auto fluorescence at 535 nm (green) in HepG2 cell free culture (AID 720686)
[15] = qHTS assay to test for compound auto fluorescence at 460 nm (blue) in HepG2 cells (AID 720687)
Outline: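 Blue-channel autofluorescence (Ex/Em 405/460 nm, triamterene-equivalent) was measured after 1 hr compound exposure at 37 C, 5% CO2. Cells were HepG2, plated overnight at 37 C in MEM plus 10% FBS.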

[16] = molecular target: Glucocorticoid receptor (Homo sapiens) (UniProt P04150); assay: qHTS assay to identify small molecule agonists of the glucocorticoid receptor (GR) signaling pathway (AID 720691; active = well fitted activation curve with a large enough effect in the signal ratio in the repeat runs, not every such curve was filed as active; the % refers to the signal ratio); details: GR-bla HeLa, beta-lactamase reporter ratio, 18 h; activation: at 62.4 µM (top of the series)
Chain of Glucocorticoid receptor (Homo sapiens) (P04150 whole entry, looked up): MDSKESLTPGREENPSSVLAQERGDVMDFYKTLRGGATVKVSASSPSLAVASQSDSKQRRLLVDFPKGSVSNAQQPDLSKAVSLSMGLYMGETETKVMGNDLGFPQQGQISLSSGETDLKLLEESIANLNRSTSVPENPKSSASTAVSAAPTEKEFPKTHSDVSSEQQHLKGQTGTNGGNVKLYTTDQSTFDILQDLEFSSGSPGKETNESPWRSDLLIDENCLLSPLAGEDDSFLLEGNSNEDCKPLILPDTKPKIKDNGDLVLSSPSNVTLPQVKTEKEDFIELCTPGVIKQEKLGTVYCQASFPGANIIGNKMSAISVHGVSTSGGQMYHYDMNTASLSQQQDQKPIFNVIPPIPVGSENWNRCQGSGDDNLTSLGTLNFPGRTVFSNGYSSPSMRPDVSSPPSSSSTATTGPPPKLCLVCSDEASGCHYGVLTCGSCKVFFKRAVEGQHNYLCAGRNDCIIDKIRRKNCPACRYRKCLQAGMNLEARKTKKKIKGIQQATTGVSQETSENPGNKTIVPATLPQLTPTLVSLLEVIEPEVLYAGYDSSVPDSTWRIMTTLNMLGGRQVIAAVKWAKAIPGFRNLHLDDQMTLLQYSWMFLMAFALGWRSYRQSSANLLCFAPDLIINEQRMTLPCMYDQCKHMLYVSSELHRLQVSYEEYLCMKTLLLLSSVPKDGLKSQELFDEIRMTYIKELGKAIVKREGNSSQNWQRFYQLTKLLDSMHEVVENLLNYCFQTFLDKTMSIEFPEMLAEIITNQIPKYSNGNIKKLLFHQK
Outline: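 Agonist-mode qHTS in HeLa cells stably expressing a glucocorticoid-response-element beta-lactamase reporter. Fluorescence intensity read with FRET substrate (2 h, room temperature) after 18 h compound treatment at 37 C.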

[17] = molecular target: Glucocorticoid receptor (Homo sapiens) (UniProt P04150); assay: qHTS assay to identify small molecule antagonists of the glucocorticoid receptor (GR) signaling pathway (AID 720692; active = well fitted inhibition curve with a large enough effect in the signal ratio in the repeat runs, not every such curve was filed as active; the % refers to the signal ratio)
Outline: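 Inhibition of dexamethasone-driven (5 nM final) beta-lactamase expression was measured in GRE-reporter HeLa cells over 18 h at 37C. Fluorescence was read after 2 h with the B/G FRET substrate at room temperature.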

[18] = qHTS assay for small molecule disruptors of the mitochondrial membrane potential (AID 720635); note: potency is the fitted concentration of half-maximal effect
Outline: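 Mitochondrial membrane potential tracked with Mito-MPS dye, red aggregates (ex 540/em 590 nm) against green monomers (ex 490/em 535 nm). Compound treatment 1 hr at 37C, dye 30 min in HepG2.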

[19] = qHTS assay for small molecule agonists of the p53 signaling pathway - cell viability (AID 651633; calls by dose curve; note: potency is the fitted concentration of half-maximal effect; nearly all actives have a fitted effect of over 30% in size)
Outline: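 Viability counter-read: CellTiter-Glo luminescence (30 min, room temperature) in the same p53RE-bla plates. These plates had been exposed to compounds for 16 h at 37 C.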

Row | SMILES | Potency [1] | Potency [2] | Potency [3] | Potency [4] | Potency [5] | Potency [6] | Potency [7] | Potency [8] | Potency [9] | Potency [10] | Potency [11] | Potency [12] | outcome [13] | Potency [14] | outcome [15] | Potency [16] | Potency [17] | Potency [18] | Potency [19]
1 | COc1ccccc1N1CCN(CCCC(=O)c2ccc(F)cc2)CC1 | inactive | inactive | inactive | inactive | inactive | inactive | inactive | inactive | inactive | inactive | inactive | inactive | inactive | inactive | inactive | inactive | inactive | – | –
2 | CCC(=O)O[C@@H]1CC(=O)O[C@H](C)C/C=C/C=C/[C@H](O)[C@H](C)C[C@H](CC=O)[C@H](O[C@@H]2O[C@H](C)[C@@H](O[C@H]3C[C@@](C)(O)[C@@H](OC(=O)CC)[C@H](C)O3)[C@H](N(C)C)[C@H]2O)[C@H]1OC | inactive | inactive | inactive | inactive | inactive | inactive | inactive | inactive | inactive | inactive | inactive | inactive | inactive | inactive | inactive | inactive | inactive | inactive | –
3 | O=C1N=C2SCCN2C(=O)C1Cc1ccc(Cl)cc1 (stereo not given) | inactive | inactive | inactive | inactive | inactive | inactive | inactive | inactive | inactive | inactive | inactive | inactive | inactive | inactive | inactive | inactive | inactive | – | –
4 | CC(C)(C)NC(=O)[C@H]1CC[C@H]2[C@@H]3CC=C4C=C(C(=O)O)CC[C@]4(C)[C@H]3CC[C@]12C | inactive | inactive | inactive | inactive | inactive | inactive | inactive | inactive | inactive | inactive | inactive | inactive | inactive | inactive | inactive | inactive | – | – | –
5 | CN1CCN(C2=Nc3ccccc3Cc3ccccc32)CC1 | inactive | inactive | inactive | inactive | inactive | inactive | inactive | inactive | inactive | inactive | inactive | inactive | inactive | inactive | inactive | inactive | inactive | – | –
6 | Cc1ccc(S(=O)(=O)NC(=O)N[C@@H](C)Cc2ccccc2)cc1 | inactive | inactive | inactive | inactive | inactive | inactive | inactive | inactive | inactive | inactive | inactive | inactive | inactive | inactive | inactive | – | – | – | –
7 | CN[C@@H]1[C@@H](O)[C@@H](O[C@@H]2[C@@H](O)[C@H](OC3OC(CN)=CCC3N)[C@@H](N)C[C@H]2N)OC[C@]1(C)O (stereo not given in full) | inactive | inactive | inactive | inactive | inactive | inactive | inactive | – | inactive | inactive | inactive | inactive | inactive | inactive | inactive | inactive | inactive | inactive | –
8 | CC[C@@H](C)CCCCC(=O)N[C@H](CCN)C(=O)N[C@@H](C(=O)N[C@H](CCN)C(=O)N[C@@H]1CCNC(=O)C([C@@H](C)O)NC(=O)[C@@H](CCN)NC(=O)[C@@H](CCN)NC(=O)[C@@H](CC(C)C)NC(=O)[C@@H](Cc2ccccc2)NC(=O)[C@@H](CCN)NC1=O)[C@@H](C)O (stereo partly drawn) (X3-[dDab][d(aThr)][dDab][dDab][dDab][dF][dL][dDab][dDab][ξThr(3R)]; lactam 4-C) | inactive | inactive | inactive | inactive | inactive | inactive | inactive | inactive | inactive | inactive | inactive | inactive | inactive | inactive | inactive | inactive | inactive | inactive | –
9 | CC[C@]1(O)CC2CN(CCc3c([nH]c4ccccc34)[C@@](C(=O)OC)(c3cc4c(cc3OC)N(C)[C@H]3[C@@](O)(C(N)=O)[C@H](O)[C@]5(CC)C=CCN6CC[C@]43[C@@H]65)C2)C1 (stereo not given in full) | 3.35 µM (active) | 0.531 µM (active) | inactive | inactive | inactive | inactive | inactive | inactive | inactive | inactive | inactive | inactive | inactive | inactive | inactive | inactive | – | 10.6 µM (active) | –
10 | NCCC(=O)[N-][C@@H](Cc1cnc[nH]1)C(=O)O.[Zn] | inactive | inactive | inactive | inactive | inactive | inactive | inactive | inactive | inactive | inactive | inactive | inactive | inactive | inactive | inactive | – | – | inactive | –
11 | CCOC(=O)[C@H](CS)NCCN[C@@H](CS)C(=O)OCC | inactive | inactive | inactive | inactive | inactive | inactive | inactive | inactive | inactive | inactive | inactive | inactive | inactive | inactive | inactive | inactive | inactive | inactive | –
12 | CC1(C)S[C@@H]2[C@H](NC(=O)[C@H](NC(=O)N3CCN(S(C)(=O)=O)C3=O)c3ccccc3)C(=O)N2[C@H]1C(=O)O | inactive | inactive | inactive | inactive | inactive | inactive | inactive | inactive | inactive | inactive | inactive | – | inactive | inactive | inactive | inactive | inactive | inactive | –
13 | CCCC1([C@H](O)C/C=C/[C@H]2[C@H](O)CC(=O)[C@@H]2CCCCCCC(=O)OC)CCC1 | inactive | – | – | inactive | inactive | inactive | inactive | – | inactive | inactive | – | inactive | – | inactive | inactive | inactive | – | – | 29.8 µM (active)
